# From PubChem BioAssay
# Some of the results follow. The source made the active and inactive calls.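 The calls were made as follows, unless noted: active = over 150 percent of DMSO response; inconclusive = yeast strain measured with under 70 events; inactive = the rest.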
# Legend:
# [1] = inhibitors of CD8+ T cell-vesicle binding, pilot screen, LFA-1/ICAM-1 modulator project, MLPCN validation set, flow cytometry (AID 2523;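 active = response below a set limit, under 55% cells CD8-positive and vesicle-bound, and CD8 cells' 90th-percentile brightness under 279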;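 as to vesicle binding response: mean PE anti-B7-1 fluorescence of CD8+ cells relative to row control; 100% = QL9-loaded vesicles with DMSO vehicle in the same plate row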); conditions: 2C mouse CD8+ T cells, at 7 µM, stronger effect = lower value; double positive events: measured here: CD8+/vesicle+ event percentage
# [2] = target: Integrin beta-1 (Homo sapiens) + Integrin alpha-4 (Homo sapiens) (UniProt P13612+P05556); test: inhibition of HUTS-21 binding to VLA-4, pilot screen, VLA-4 allosteric modulator project, U937 cells, HUTS-21 mAb, flow cytometry, validation set (AID 2674;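 active = inhibition above 50%, about 3 SD of the validation set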;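 also: antibody binding induced by the VLA-4 ligand LDV present at three times its Kd; 0% = LDV ligand with antibody and no compound and 100% = antibody without LDV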); conditions: HUTS-21 LIBS mAb binding, at 6.7 µM, stronger effect = higher value, binding induced by LDV ligand
# Chain of Integrin beta-1 (Homo sapiens) + Integrin alpha-4 (Homo sapiens) (P05556 whole entry, looked up): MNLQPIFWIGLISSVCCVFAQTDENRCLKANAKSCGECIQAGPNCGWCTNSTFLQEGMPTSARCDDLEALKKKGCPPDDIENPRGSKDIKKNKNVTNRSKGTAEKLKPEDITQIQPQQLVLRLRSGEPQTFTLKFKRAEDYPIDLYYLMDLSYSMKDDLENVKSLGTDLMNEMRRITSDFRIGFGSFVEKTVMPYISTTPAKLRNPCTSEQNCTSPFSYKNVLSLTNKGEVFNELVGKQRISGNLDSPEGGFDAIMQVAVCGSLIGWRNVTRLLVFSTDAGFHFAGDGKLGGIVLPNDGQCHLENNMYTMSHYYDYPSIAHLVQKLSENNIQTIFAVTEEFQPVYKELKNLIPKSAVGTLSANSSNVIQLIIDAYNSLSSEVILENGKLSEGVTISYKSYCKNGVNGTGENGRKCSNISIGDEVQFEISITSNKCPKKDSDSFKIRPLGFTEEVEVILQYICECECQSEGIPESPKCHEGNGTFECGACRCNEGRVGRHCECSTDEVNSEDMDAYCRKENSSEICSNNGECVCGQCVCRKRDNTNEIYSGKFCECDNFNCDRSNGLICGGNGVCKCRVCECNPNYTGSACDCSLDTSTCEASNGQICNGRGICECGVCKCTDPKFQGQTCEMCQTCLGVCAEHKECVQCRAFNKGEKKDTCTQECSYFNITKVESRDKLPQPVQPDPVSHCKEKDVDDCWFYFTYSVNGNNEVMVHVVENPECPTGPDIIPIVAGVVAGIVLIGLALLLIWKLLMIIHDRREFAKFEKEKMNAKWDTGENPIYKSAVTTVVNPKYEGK
# Chain of Integrin beta-1 (Homo sapiens) + Integrin alpha-4 (Homo sapiens) (P13612 whole entry, looked up): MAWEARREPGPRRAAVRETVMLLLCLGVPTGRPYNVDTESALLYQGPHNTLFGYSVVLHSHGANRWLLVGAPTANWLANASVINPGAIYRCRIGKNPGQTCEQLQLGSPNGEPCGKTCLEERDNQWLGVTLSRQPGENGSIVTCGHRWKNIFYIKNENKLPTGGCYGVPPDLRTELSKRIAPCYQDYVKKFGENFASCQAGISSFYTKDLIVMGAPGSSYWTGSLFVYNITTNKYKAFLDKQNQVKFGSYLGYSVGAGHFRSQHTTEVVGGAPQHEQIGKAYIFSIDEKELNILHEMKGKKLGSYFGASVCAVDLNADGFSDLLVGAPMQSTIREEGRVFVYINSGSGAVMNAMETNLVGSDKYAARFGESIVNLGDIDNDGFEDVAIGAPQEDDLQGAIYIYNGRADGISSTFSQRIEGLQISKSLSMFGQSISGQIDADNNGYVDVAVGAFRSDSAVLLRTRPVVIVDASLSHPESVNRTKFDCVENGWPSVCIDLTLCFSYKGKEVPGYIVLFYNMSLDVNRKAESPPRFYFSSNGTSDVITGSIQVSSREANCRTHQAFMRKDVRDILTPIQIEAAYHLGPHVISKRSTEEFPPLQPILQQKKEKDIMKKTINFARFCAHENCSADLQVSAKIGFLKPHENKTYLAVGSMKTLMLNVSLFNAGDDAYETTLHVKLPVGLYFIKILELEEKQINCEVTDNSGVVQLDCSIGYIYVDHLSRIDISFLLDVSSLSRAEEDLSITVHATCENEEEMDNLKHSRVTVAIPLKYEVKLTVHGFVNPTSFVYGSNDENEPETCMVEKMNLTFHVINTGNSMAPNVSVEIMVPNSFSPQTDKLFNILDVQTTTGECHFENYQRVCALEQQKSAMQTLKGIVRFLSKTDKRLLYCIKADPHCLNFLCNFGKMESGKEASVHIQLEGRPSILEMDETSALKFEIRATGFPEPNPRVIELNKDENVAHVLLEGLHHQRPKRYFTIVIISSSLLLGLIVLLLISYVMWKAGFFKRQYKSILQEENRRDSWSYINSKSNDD
# [3] = target: Beta-adrenergic receptor kinase 1 (Homo sapiens) (UniProt P25098); test: GRK2 binders displacing RNA aptamer, biochemical, validation, human GRK2, bead flow cytometry (AID 488806;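 active = aptamer binding inhibition above 30%, about 3 SD of noise from non-fluorescent compounds; inactive = inhibition at or below 30%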); conditions: bead-bound GRK2, FAM-aptamer displacement, at 10 µM, stronger effect = higher value
# Chain of Beta-adrenergic receptor kinase 1 (Homo sapiens) (P25098 whole entry, looked up): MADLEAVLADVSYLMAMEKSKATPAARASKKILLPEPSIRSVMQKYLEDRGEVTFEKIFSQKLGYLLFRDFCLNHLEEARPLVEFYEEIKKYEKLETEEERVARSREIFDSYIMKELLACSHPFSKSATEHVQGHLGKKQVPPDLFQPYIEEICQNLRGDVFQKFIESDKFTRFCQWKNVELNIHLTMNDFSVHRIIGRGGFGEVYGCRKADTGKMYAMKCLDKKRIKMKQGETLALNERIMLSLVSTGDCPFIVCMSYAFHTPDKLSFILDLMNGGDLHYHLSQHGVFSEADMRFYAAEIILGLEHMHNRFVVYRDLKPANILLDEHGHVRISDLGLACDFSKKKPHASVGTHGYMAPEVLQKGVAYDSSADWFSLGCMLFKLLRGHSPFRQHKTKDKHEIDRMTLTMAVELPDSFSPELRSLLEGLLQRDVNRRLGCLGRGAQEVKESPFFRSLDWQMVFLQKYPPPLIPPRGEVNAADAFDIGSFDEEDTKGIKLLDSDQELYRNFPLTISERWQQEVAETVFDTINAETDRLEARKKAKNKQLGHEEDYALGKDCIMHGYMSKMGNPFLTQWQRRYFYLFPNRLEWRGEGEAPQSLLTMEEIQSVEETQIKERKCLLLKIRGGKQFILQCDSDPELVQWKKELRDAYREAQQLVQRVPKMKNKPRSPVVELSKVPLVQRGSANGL
# [4] = target: Beta-2 adrenergic receptor (Homo sapiens) (UniProt P07550); test: beta2AR agonists driving receptor internalization, pilot screen, cell-based, FAP fluorogen, flow cytometry, validation set (AID 504459;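 active = percent response above 42, roughly 3 SD of non-fluorescent test compounds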;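 also: agonist-driven loss of surface beta2AR via internalization measured by FAP dye flow cytometry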); conditions: Am2.2-beta2AR cells, FAP surface receptor flow cytometry; at 10 µM; stronger effect = higher value
# Chain of Beta-2 adrenergic receptor (Homo sapiens) (P07550 whole entry, looked up): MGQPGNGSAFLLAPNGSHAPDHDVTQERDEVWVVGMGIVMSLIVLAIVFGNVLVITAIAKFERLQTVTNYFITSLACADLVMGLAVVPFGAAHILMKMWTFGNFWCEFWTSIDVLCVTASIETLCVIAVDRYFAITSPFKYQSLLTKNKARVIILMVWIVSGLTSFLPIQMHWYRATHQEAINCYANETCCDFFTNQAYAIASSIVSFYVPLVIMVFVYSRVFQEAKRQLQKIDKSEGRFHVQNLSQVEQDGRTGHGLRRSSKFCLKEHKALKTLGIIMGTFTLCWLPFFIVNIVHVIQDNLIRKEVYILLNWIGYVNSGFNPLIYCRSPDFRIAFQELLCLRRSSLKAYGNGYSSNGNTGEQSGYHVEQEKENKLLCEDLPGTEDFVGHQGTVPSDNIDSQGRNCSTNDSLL
# [5] = yeast V-ATPase proton transport modulators, S. cerevisiae, pHLuorin, HTS validation (AID 504600; in the data active = response above about 15%;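 also: plate controls were DMSO for no effect and reference compound for full effect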); conditions: S. cerevisiae pHLuorin cytosolic pH, at 10 µM, stronger effect = higher value
# [6] = system: anti-desmoglein-3 scFv antibody binding to human DSG3; test: inhibitors of anti-DSG3 scFv binding to DSG3, pilot screen, biochemical, validation compound set, bead-based, flow cytometry (AID 588368;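 active = binding below the plate cutoff, the plate median minus 3 SD, with a reading above zero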;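 also: signal is the median channel fluorescence of bead-bound GFP antibody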); conditions: Protein G beads, DSG3-Fc, scFv-GFP binding, at 10 µM, stronger effect = lower value
# [7] = inhibitors of fungal efflux pumps CDR1, CDR2, MDR1, pilot screen, validation compound set, multiplex, phenotypic (AID 588506;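 active = efflux inhibition above 0.42, the validation set average plus 4 SD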;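 also: Nile Red retained in cells so higher fluorescence means more efflux inhibition; 0 = negative control wells and 1 = enniatin B 25 µM full block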); conditions: S. cerevisiae pump-expressing triplex, Nile Red efflux flow cytometry; at 10 µM; stronger effect = higher value; the pumps come from Candida albicans
# [8] = target: ATP-binding cassette sub-family B member 6 (Homo sapiens) (UniProt Q9NP58); test: ABCB6 transporter inhibitors, pilot screen, K562-ABCB6 cells, flow cytometry, validation set (AID 588550;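 active = inhibition above the screen-wide mean plus 3 SD, about 51%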;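 also: 0% = DMSO wells and 100% = benzethonium chloride 70 µM positive control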); conditions: K562-ABCB6 porphyrin accumulation, 1 h, at 10 µM, stronger effect = higher value
# Chain of ATP-binding cassette sub-family B member 6 (Homo sapiens) (Q9NP58 whole entry, looked up): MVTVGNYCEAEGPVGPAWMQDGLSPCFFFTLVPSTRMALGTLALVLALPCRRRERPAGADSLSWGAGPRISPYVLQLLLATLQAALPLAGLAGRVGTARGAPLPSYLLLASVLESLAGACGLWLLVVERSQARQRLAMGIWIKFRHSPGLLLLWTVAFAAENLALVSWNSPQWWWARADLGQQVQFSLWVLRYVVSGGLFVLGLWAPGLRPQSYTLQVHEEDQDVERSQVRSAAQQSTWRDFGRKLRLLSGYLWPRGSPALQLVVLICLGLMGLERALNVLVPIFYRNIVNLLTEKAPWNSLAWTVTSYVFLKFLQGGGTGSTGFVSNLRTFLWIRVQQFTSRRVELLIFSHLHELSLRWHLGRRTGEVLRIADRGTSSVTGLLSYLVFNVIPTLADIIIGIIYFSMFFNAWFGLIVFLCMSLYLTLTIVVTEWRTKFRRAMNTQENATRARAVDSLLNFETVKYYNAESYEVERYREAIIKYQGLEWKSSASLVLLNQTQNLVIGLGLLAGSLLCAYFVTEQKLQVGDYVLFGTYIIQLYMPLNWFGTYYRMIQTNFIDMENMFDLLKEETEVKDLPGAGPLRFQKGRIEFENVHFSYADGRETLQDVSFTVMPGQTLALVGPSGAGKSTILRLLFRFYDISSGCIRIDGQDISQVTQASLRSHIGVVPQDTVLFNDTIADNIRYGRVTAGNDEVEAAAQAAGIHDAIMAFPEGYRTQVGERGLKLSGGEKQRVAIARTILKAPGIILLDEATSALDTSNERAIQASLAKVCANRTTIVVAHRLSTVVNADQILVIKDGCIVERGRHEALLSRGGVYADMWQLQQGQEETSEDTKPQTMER
# [9] = promoters of myeloid differentiation in arrested cells, primary screen, cell-based, GFP/MAC1 double positive, flow cytometry, validation set (AID 588685;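 active = differentiation response of at least 50%, scaled between solvent and reference control, from cells with both markers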;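 also: compound exposure lasts four days before antibody staining and flow analysis; 0% = DMSO wells and 100% = 5 µM fulvestrant positive control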); conditions: ER-HoxA9 marrow cells, stronger effect = higher value, normalized: vehicle 0, fulvestrant 100
# [10] = target: AP-2 complex subunit beta (Homo sapiens) (UniProt P63010); test: inhibitors of arrestin peptide binding to AP2, pilot screen, biochemical, validation set, GST-AP2 beads, flow cytometry (AID 504541;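 active = inhibition above 54%, about 3 SD of non-fluorescent compounds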;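 also: AP2 carries R879A mutation and is captured from E. coli lysate; bead-bound FITC arrestin peptide fluorescence measuring arrestin peptide binding to AP2; 0% = DMSO wells and 100% = excess unlabeled arrestin peptide control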); conditions: FITC arrestin peptide, at 10 µM, stronger effect = higher value, AP2 beta2 appendage fragment, R879A mutant
# Chain of AP-2 complex subunit beta (Homo sapiens) (P63010 whole entry, looked up, the tested form may be a part, one chain of several): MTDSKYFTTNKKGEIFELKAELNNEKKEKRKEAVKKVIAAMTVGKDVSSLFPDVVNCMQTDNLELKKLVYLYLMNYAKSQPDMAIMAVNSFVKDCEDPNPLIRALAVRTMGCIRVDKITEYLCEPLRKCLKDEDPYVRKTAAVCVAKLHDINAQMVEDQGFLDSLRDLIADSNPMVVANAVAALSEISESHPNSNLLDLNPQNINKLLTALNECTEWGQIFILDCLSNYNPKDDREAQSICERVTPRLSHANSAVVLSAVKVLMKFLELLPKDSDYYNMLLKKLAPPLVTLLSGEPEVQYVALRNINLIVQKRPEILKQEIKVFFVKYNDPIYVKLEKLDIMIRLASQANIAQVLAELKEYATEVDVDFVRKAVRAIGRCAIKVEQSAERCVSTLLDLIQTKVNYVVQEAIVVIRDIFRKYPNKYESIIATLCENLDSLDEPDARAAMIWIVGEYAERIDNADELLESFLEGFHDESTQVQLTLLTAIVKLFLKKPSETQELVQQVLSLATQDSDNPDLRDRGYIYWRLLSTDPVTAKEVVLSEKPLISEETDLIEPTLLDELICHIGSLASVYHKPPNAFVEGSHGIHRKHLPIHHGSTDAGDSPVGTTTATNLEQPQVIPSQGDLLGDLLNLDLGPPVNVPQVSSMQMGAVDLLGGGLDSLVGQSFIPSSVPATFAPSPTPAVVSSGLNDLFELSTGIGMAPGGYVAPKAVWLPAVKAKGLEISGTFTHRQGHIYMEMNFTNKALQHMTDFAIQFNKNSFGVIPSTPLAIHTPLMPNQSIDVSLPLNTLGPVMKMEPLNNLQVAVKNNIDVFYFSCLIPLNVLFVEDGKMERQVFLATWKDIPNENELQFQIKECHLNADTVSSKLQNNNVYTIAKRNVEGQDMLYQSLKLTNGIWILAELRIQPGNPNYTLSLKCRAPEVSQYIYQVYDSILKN
# [11] = LAP4-GFP expression modulators in yeast, confirmation, cell-based, second cherry pick, flow cytometry (AID 2621;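 active = GFP signal as percent of the solvent control above about 150%, meaning raised reporter expression, limit read from the data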;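 also: ratio of well median GFP fluorescence to plate DMSO mean so 100% = DMSO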); conditions: S. cerevisiae LAP4-GFP strain, 3 h, at 10 µM, stronger effect = higher value
# [12] = modulators of MEP2-GFP levels in yeast, confirmation, S. cerevisiae, flow cytometry GFP, second cherry picks (AID 2622;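 active = GFP signal above 150% of the solvent control wells, that is a rise of more than half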;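 also: median channel GFP fluorescence of all gated yeast cells per well; ratio of median GFP to plate DMSO average so 100% = DMSO level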); conditions: S. cerevisiae MEP2-GFP strain, 3 h, at 10 µM, stronger effect = higher value
# [13] = RPL19A-GFP modulators in TOR pathway yeast, confirmation, cell-based, S. cerevisiae, flow cytometry, second cherry pick (AID 2623;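 active = under 65% GFP response relative to DMSO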;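 also: median GFP channel fluorescence per well over the all cells gate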); conditions: S. cerevisiae RPL19A-GFP strain, 3 h, at 10 µM, stronger effect = lower value, 100% means same as DMSO wells
# [14] = modulators of CIT2-GFP expression in yeast, confirmation, flow cytometry, second cherry pick, single plex (AID 2624;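 active = GFP response vs DMSO above about 150%, limit read from the data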;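 also: median green fluorescence per well over all gated yeast cells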); conditions: S. cerevisiae CIT2-GFP strain, 3 h, at 10 µM, stronger effect = higher value, DMSO control wells read 100%
# [15] = AGP1-GFP expression modulators, hit retest, confirmation, cell-based, flow cytometry, S. cerevisiae, cherry pick set 2 (AID 2643);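 also: median GFP channel fluorescence over all cells without mother daughter split; sample median GFP divided by mean DMSO control so 100% equals DMSO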; conditions: S. cerevisiae AGP1-GFP strain, 3 h, at 10 µM, stronger effect = higher value
# [16] = superoxide lowering in aged yeast cells, pilot screen, validation compound set (AID 2706;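 active = superoxide response below 65% of plate, a cut near 3 SD across the whole screen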;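 also: yeast exposed to compound for one week at 30 degrees C before staining; 100% = mean of all compound wells on the same plate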); conditions: S. cerevisiae aging, superoxide DHE fluorescence; at 10 µM, stronger effect = lower value
# [17] = compound autofluorescence in yeast s288c, dose response, artefact control for yeast TOR pathway GFP screen, s288c strain (AID 2757;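 active = fluorescence span over the dose series, or activity score, above about 33, limit read from the data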;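 also: thousands of bead-calibrated equivalent soluble fluorophore molecules from median cell fluorescence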); conditions: S. cerevisiae s288c, 520 nm autofluorescence, flow cytometry, 3 h; at 33 µM; stronger effect = higher value; zero means same as solvent-only cells
compound,measurement,setting,value
CCn1c(=N)c(C(=O)NC)cc2c(=O)n3cccc(C)c3nc21,double positive events,[1],55.2%
same,vesicle binding response,[1],26.6% (inactive)
same,inhibition,[2],-8.75% (inactive)
same,aptamer binding inhibition,[3],2% (inactive)
same,response,[4],-15.1% (inactive)
same,response,[5],-34.5% (inactive)
same,binding (% of control),[6],108% (inactive)
same,efflux inhibition (fraction of control),[7],1.08 (active)
same,inhibition,[8],5% (inactive)
same,differentiation response,[9],24.7% (inactive)
COC(=O)c1cc(-c2ccc(OC)c(OC)c2)on1,double positive events,[1],64.8%
same,vesicle binding response,[1],155% (inactive)
same,inhibition,[2],-0.45% (inactive)
same,aptamer binding inhibition,[3],-1% (inactive)
same,response,[4],17.4% (inactive)
same,inhibition,[10],35.3% (inactive)
same,response,[5],-27.6% (inactive)
same,binding (% of control),[6],107% (inactive)
same,efflux inhibition (fraction of control),[7],0.61 (active)
same,inhibition,[8],0% (inactive)
same,differentiation response,[9],31.5% (inactive)
COc1ccc(C)cc1NC(=O)CSc1nc(SC)ns1,GFP response vs DMSO,[11],97.2% (inactive)
same,GFP response vs DMSO,[12],97.8% (inactive)
same,GFP response vs DMSO,[13],100% (inactive)
same,GFP response vs DMSO,[14],102% (inactive)
same,percent response vs DMSO,[15],100% (inactive)
O=C(NCCN1CCCCC1)c1c(O)c2ccccc2[nH]c1=O,double positive events,[1],61.8%
same,vesicle binding response,[1],38% (inactive)
same,inhibition,[2],-6.68% (inactive)
same,aptamer binding inhibition,[3],-4% (inactive)
same,response,[4],0.73% (inactive)
same,inhibition,[10],5.65% (inactive)
same,response,[5],3.25% (inactive)
same,binding (% of control),[6],109% (inactive)
same,efflux inhibition (fraction of control),[7],0.49 (active)
same,inhibition,[8],-4% (inactive)
same,differentiation response,[9],21.8% (inactive)
COc1ccc(S(=O)(=O)N2CCN(C(=O)COc3ccc4c(C)cc(=O)oc4c3)CC2)cc1,double positive events,[1],90%
same,inhibition,[2],3.67% (inactive)
same,superoxide response (% of plate),[16],96.9% (inactive)
same,aptamer binding inhibition,[3],-1% (inactive)
same,response,[4],11.5% (inactive)
same,inhibition,[10],-2.78% (inactive)
same,response,[5],0.22% (inactive)
same,binding (% of control),[6],103% (inactive)
same,efflux inhibition (fraction of control),[7],0.3 (inactive)
same,inhibition,[8],-3% (inactive)
same,differentiation response,[9],4% (inactive)
Cc1ccc2nc(N(CCN(C)C)C(=O)C3=COCCO3)sc2c1,GFP response vs DMSO,[11],102% (inactive)
same,GFP response vs DMSO,[12],105% (inactive)
same,GFP response vs DMSO,[13],98.9% (inactive)
same,GFP response vs DMSO,[14],103% (inactive)
same,percent response vs DMSO,[15],104% (inactive)
O=C(Nc1nnc(-c2ccc(Cl)cc2)o1)c1ccccc1Br,GFP response vs DMSO,[11],174% (active)
same,GFP response vs DMSO,[12],120% (inactive)
same,GFP response vs DMSO,[13],99.6% (inactive)
same,GFP response vs DMSO,[14],133% (inactive)
same,percent response vs DMSO,[15],95.3% (inactive)
same,fluorescence change (kMESF span),[17],0.5 (inactive)
CS(=O)(=O)Oc1ccc2c(c1)O/C(=C\C=C\c1ccccc1)C2=O,double positive events,[1],64.8%
same,vesicle binding response,[1],247% (inactive)
same,inhibition,[2],-40.9% (inactive)
same,aptamer binding inhibition,[3],4% (inactive)
same,response,[4],26.6% (inactive)
same,inhibition,[10],27.4% (inactive)
same,response,[5],-12.2% (inactive)
same,binding (% of control),[6],88.2% (inactive)
same,efflux inhibition (fraction of control),[7],-0.14 (inactive)
same,inhibition,[8],-22% (inactive)
same,differentiation response,[9],30.5% (inactive)
CCn1c(SCCC(C)C)nnc1-c1c[nH]c2ccccc12,GFP response vs DMSO,[11],95.2% (inactive)
same,GFP response vs DMSO,[12],96.1% (inactive)
same,GFP response vs DMSO,[13],96.3% (inactive)
same,GFP response vs DMSO,[14],100% (inactive)
same,percent response vs DMSO,[15],96.7% (inactive)
Cc1ccc(S/C(=N\S(=O)(=O)c2ccc(Cl)cc2)c2ccccc2)cc1,GFP response vs DMSO,[11],101% (inactive)
same,GFP response vs DMSO,[12],105% (inactive)
same,GFP response vs DMSO,[13],98% (inactive)
same,GFP response vs DMSO,[14],107% (inactive)
same,percent response vs DMSO,[15],99.1% (inactive)
COc1ccc(CCNC(=O)CS(=O)(=O)Cc2nc(-c3ccc(C)cc3)oc2C)cc1OC,GFP response vs DMSO,[11],103% (inactive)
same,GFP response vs DMSO,[12],99.6% (inactive)
same,GFP response vs DMSO,[13],95.5% (inactive)
same,GFP response vs DMSO,[14],100% (inactive)
same,percent response vs DMSO,[15],101% (inactive)
C(=C\c1ccccc1)/CN1CCN(C(c2ccccc2)c2ccccc2)CC1,double positive events,[1],66.7%
same,inhibition,[2],-1.3% (inactive)
same,superoxide response (% of plate),[16],86.5% (inactive)
same,aptamer binding inhibition,[3],0% (inactive)
same,response,[4],11.4% (inactive)
same,inhibition,[10],0.96% (inactive)
same,response,[5],0.39% (inactive)
same,binding (% of control),[6],120% (inactive)
same,efflux inhibition (fraction of control),[7],-0.24 (inactive)
same,inhibition,[8],16% (inactive)
same,differentiation response,[9],1.64% (inactive)
O=C(NC(=S)NC1CCS(=O)(=O)C1)c1cccc([N+](=O)[O-])c1 (stereo unspecified),GFP response vs DMSO,[11],101% (inactive)
same,GFP response vs DMSO,[12],105% (inactive)
same,GFP response vs DMSO,[13],101% (inactive)
same,GFP response vs DMSO,[14],105% (inactive)
same,percent response vs DMSO,[15],106% (inactive)
